Results as given in PubChem BioAssay AID720597 (Broad Institute, 2013).
Entries with a potency or affinity are not part of this list. Activity calls are given as the source filed them.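 Rule for the calls: active = fitted half-maximal dose no more than twice the top valid tested dose, for compounds that lower signal; inconclusive = fit invalid, or curve flat with activity between -70 and -30; inactive = potency past limit, curve flat within ±30, or signal increasing.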

Molecular target: NAD-dependent protein deacylase sirtuin-5, mitochondrial (Homo sapiens) (UniProt Q9NXA8)
Sequence (Q9NXA8 whole entry, looked up): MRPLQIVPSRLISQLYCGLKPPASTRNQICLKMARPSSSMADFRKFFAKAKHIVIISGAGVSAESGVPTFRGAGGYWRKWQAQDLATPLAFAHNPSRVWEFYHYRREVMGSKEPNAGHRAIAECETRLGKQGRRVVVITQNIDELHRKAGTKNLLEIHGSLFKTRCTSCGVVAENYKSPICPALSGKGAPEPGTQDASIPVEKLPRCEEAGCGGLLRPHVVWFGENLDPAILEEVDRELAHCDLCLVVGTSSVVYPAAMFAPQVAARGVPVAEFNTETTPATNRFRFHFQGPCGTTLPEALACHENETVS
Assay: blockers of sirtuin-5 peptide desuccinylation – biochemical, fluorescence imaging, cherry-pick, set 6, dose response (AID 720597);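 note: lower AMC signal can also come from blocking the trypsin step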
Settings: Purified SirT5, succinyl-peptide-AMC/trypsin fluorescence; series mostly up to 15 µM

outcome, inactive:
COc1ccc(S(=O)(=O)N(C)C[C@@H]2OCCCC[C@H](C)Oc3ccc(NS(=O)(=O)c4ccc(F)cc4)cc3C(=O)N([C@@H](C)CO)C[C@@H]2C)cc1
C[C@H]1CN([C@@H](C)CO)C(=O)c2cc(NC(=O)Cc3ccccc3)ccc2O[C@@H]1CN(C)Cc1ccc(Oc2ccccc2)cc1
C[C@@H]1CN([C@@H](C)CO)C(=O)c2cc(NS(=O)(=O)c3cccs3)ccc2O[C@@H](C)CCCCO[C@@H]1CN(C)Cc1ccc(C(F)(F)F)cc1
C[C@H]1CN([C@@H](C)CO)S(=O)(=O)c2ccc(/C=C/c3ccccc3)cc2O[C@H]1CN(C)Cc1ccccc1
C[C@@H]1CCCCO[C@@H](CN(C)C(=O)Nc2ccc(C(F)(F)F)cc2)[C@H](C)CN([C@H](C)CO)C(=O)c2cc(NS(=O)(=O)c3ccc(Cl)cc3)ccc2O1
COc1ccccc1NC(=O)N1CC(=O)N2[C@H](CO)[C@@H](c3ccc(C#CC4CC4)cc3)[C@H]2C1
COc1cccc(S(=O)(=O)N(C)C[C@H]2Oc3cc(C4=CCCCC4)ccc3S(=O)(=O)N([C@H](C)CO)C[C@@H]2C)c1
C[C@@H]1CN([C@@H](C)CO)C(=O)c2cc(NC(=O)Cc3ccccc3)ccc2O[C@H]1CN(C)Cc1ccc(Oc2ccccc2)cc1
CCCC(=O)Nc1ccc2c(c1)OC[C@H](C)N(Cc1ccccc1)C[C@H](C)[C@@H](OC)CN(C)C2=O
C[C@@H]1CN([C@@H](C)CO)C(=O)c2cc(-c3cccnc3)cnc2O[C@H]1CN(C)C(=O)Nc1ccc2c(c1)OCO2
